# Results: article PMC8384837, “Expanding the binding specificity for RNA recognition by a PUF domain”
# Residue numbers refer to the chain shown, from its start.
# Legend:
# Assay in all cases: yeast three-hybrid, YBZ-1, SC-Leu-His + 0.5 mM 3-AT, 4 days
# Details in all cases: tags: N-Gal4 AD-HA kept; label: inside an RPR1-promoter hybrid RNA with tandem MS2 sites; ssRNA
# PUM1 PUF domain R6-IFS = biological target: T1, PUM1 PUF domain R6-IFS (Homo sapiens, UniProt Q14671 828-1176, N1043I;Y1044F;Q1047S)
# T1 sequence: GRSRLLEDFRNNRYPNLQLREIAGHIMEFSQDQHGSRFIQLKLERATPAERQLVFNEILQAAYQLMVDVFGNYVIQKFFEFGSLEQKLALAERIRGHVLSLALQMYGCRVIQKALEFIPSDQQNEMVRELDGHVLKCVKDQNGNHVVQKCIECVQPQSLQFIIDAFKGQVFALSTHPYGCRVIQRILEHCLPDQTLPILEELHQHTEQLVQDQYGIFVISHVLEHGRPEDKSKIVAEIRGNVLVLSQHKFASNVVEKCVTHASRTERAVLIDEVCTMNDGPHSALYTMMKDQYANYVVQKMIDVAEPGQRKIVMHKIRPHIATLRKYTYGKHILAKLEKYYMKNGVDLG
# How it was run: (§1)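 Each repeat of the Pumilio-1 PUF domain was randomized at its three base-contacting residues, and these libraries were co-expressed from a centromeric plasmid with matching RNA elements in strain YBZ-1. After four days on SC-Leu (input) or SC-Leu-His + 0.5 mM 3-AT (selection), the repeat regions were PCR-amplified and Illumina-sequenced. The interaction score compares variant frequency between input and selection as a log change, computed in log2 with a pseudocount of 1 for absent variants.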
# PUM1 PUF domain R2-LWV = PUM1 PUF domain R2-LWV (Homo sapiens, UniProt Q14671 828-1176, N899L;Y900W;Q903V)
# How it was run: as §1
# PUM1 PUF domain R6-HFR = biological target: T2, PUM1 PUF domain R6-HFR (Homo sapiens, UniProt Q14671 828-1176, N1043H;Y1044F;Q1047R)
# T2 sequence: T1 sequence with I216H, S220R
# How it was run: as §1
# PUM1 PUF domain R6-KWK = biological target: T3, PUM1 PUF domain R6-KWK (Homo sapiens, UniProt Q14671 828-1176, N1043K;Y1044W;Q1047K)
# T3 sequence: T1 sequence with I216K, F217W, S220K
# How it was run: as §1
# PUM1 PUF domain R8-LYW = PUM1 PUF domain R8-LYW (Homo sapiens, UniProt Q14671 828-1176, N1122L;Q1126W)
# How it was run: as §1
# PUM1 PUF domain R7-RRC = PUM1 PUF domain R7-RRC (Homo sapiens, UniProt Q14671 828-1176, S1079R;N1080R;E1083C)
# How it was run: as §1
# PUM1 PUF domain R3-WCL = PUM1 PUF domain R3-WCL (Homo sapiens, UniProt Q14671 828-1176, C935W;R936C;Q939L)
# How it was run: as §1
# PUM1 PUF domain R3-RIG = PUM1 PUF domain R3-RIG (Homo sapiens, UniProt Q14671 828-1176, C935R;R936I;Q939G)
# How it was run: as §1
# PUM1 PUF domain R1-GGQ = PUM1 PUF domain R1-GGQ (Homo sapiens, UniProt Q14671 828-1176, S863G;R864G)
# How it was run: as §1
sequence,measurement,setting,value
GGCUAGAACUAGUGGAUCCCCCGGCGCCCGGCGGCUCGAGCCCGGGUAAGUGAAAAUAGUCUGCAUGCCGCCGGGCGCCAUGCCUGCAGGUCGACUCUAGAAAACAUG,binding signal,PUM1 PUF domain R6-IFS,5.65 log2 enrichment (interaction score)
GGCUAGAACUAGUGGAUCCCCCGGCGCCCGGCGGCUCGAGCCCGGGUAAGUGUAAAAAGUCUGCAUGCCGCCGGGCGCCAUGCCUGCAGGUCGACUCUAGAAAACAUG,binding signal,PUM1 PUF domain R2-LWV,4.15 log2 enrichment (interaction score)
GGCUAGAACUAGUGGAUCCCCCGGCGCCCGGCGGCUCGAGCCCGGGUAAGUGCAAAUAGUCUGCAUGCCGCCGGGCGCCAUGCCUGCAGGUCGACUCUAGAAAACAUG,binding signal,PUM1 PUF domain R6-HFR,2.56 log2 enrichment (interaction score)
GGCUAGAACUAGUGGAUCCCCCGGCGCCCGGCGGCUCGAGCCCGGGUAAGUGUAAAUAGUCUGCAUGCCGCCGGGCGCCAUGCCUGCAGGUCGACUCUAGAAAACAUG,binding signal,PUM1 PUF domain R6-HFR,6.79 log2 enrichment (interaction score)
same,binding signal,PUM1 PUF domain R6-KWK,4.71 log2 enrichment (interaction score)
same,binding signal,PUM1 PUF domain R8-LYW,2.44 log2 enrichment (interaction score)
GGCUAGAACUAGUGGAUCCCCCGGCGCCCGGCGGCUCGAGCCCGGGUAAGUCUAAAUAGUCUGCAUGCCGCCGGGCGCCAUGCCUGCAGGUCGACUCUAGAAAACAUG,binding signal,PUM1 PUF domain R7-RRC,4.91 log2 enrichment (interaction score)
GGCUAGAACUAGUGGAUCCCCCGGCGCCCGGCGGCUCGAGCCCGGGUAAGUUUAAAUAGUCUGCAUGCCGCCGGGCGCCAUGCCUGCAGGUCGACUCUAGAAAACAUG,binding signal,PUM1 PUF domain R7-RRC,4.95 log2 enrichment (interaction score)
GGCUAGAACUAGUGGAUCCCCCGGCGCCCGGCGGCUCGAGCCCGGGUAAGUGUAAGUAGUCUGCAUGCCGCCGGGCGCCAUGCCUGCAGGUCGACUCUAGAAAACAUG,binding signal,PUM1 PUF domain R3-WCL,3.36 log2 enrichment (interaction score)
same,binding signal,PUM1 PUF domain R3-RIG,3.19 log2 enrichment (interaction score)
GGCUAGAACUAGUGGAUCCCCCGGCGCCCGGCGGCUCGAGCCCGGGUAAGUGUAAAUCGUCUGCAUGCCGCCGGGCGCCAUGCCUGCAGGUCGACUCUAGAAAACAUG,binding signal,PUM1 PUF domain R1-GGQ,1.77 log2 enrichment (interaction score)
GGCUAGAACUAGUGGAUCCCCCGGCGCCCGGCGGCUCGAGCCCGGGUAAGUGUAAAUUGUCUGCAUGCCGCCGGGCGCCAUGCCUGCAGGUCGACUCUAGAAAACAUG,binding signal,PUM1 PUF domain R1-GGQ,2.33 log2 enrichment (interaction score)
GGCUAGAACUAGUGGAUCCCCCGGCGCCCGGCGGCUCGAGCCCGGGUAAGUGUAAUUAGUCUGCAUGCCGCCGGGCGCCAUGCCUGCAGGUCGACUCUAGAAAACAUG,binding signal,PUM1 PUF domain R3-RIG,2.45 log2 enrichment (interaction score)
GGCUAGAACUAGUGGAUCCCCCGGCGCCCGGCGGCUCGAGCCCGGGUAAGCGUAAAUAGUCUGCAUGCCGCCGGGCGCCAUGCCUGCAGGUCGACUCUAGAAAACAUG,binding signal,PUM1 PUF domain R8-LYW,3.09 log2 enrichment (interaction score)
